24 compounds from PubChem BioAssay (EPA / NIEHS) can be followed below.

Read-out in assay [1]: Collagen I, COL1A1 (gene 1277)
Briefly: BSK_MyoF_CollagenI: BioMAP Diversity Plus: MyoF Assay for Collagen I Biomarker Activity (AID 2284238). The conditions noted are these: primary human lung fibroblasts. The method in brief: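 ELISA readout of Collagen I after 24 h chemical treatment of primary human lung fibroblast cultures; gain of signal scored relative to DMSO vehicle baseline.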

Read-out in assay [2]: Collagen III, COL3A1 (gene 1281)
Kind of assay: BSK_MyoF_CollagenIII: BioMAP Diversity Plus: MyoF Assay for Collagen III Biomarker Activity (AID 2284239). Conditions: primary human lung fibroblasts. The method in brief: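 Lung fibroblast culture; 24 h compound exposure; collagen III by ELISA; gain-of-signal fit vs DMSO baseline.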

Read-out in assay [3]: Interleukin 17F (IL17F), IL17F (gene 112744)
Kind of assay: BSK_BT_xIL17F: BioMAP Diversity Plus: BT Assay for Interleukin 17F (IL17F) Biomarker Activity (AID 2284243). The conditions noted are these: primary human B cells with PBMC. In outline: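 Secreted IL-17F, read on LumineX xMAP beads, was taken as the endpoint. Cultures combined human B cells and peripheral blood mononuclear cells, sampled 24 hours after dosing, with DMSO serving as negative control.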

Read-out in assay [4]: Actin alpha 1 (ACTA1), ACTA1 (gene 58)
Kind of assay: BSK_MyoF_ACTA1: BioMAP Diversity Plus: MyoF Assay for Actin alpha 1 (ACTA1) Biomarker Activity (AID 2284244). The conditions noted are these: primary human lung fibroblasts. In outline:
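Lung fibroblasts, human primary, 24 h compound exposure → a-SMA ELISA. Positive-direction fit vs DMSO control.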

Read-out in assay [5]: Interleukin 2 (IL2), IL2 (gene 3558)
Kind of assay: BSK_BT_xIL2: BioMAP Diversity Plus: BT Assay for Interleukin 2 (IL2) Biomarker Activity (AID 2284245). The conditions noted are these: primary human B cells with PBMC. In outline: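 B cell + PBMC co-culture (human primary), compound added, 24 h incubation; secreted IL-2 measured multiplexed on Luminex xMAP; gain-of-signal fit vs DMSO.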

Read-out in assay [6]: Collagen IV, COL4A1 (gene 1282)
Briefly: BSK_MyoF_CollagenIV: BioMAP Diversity Plus: MyoF Assay for Collagen IV Biomarker Activity (AID 2284247). Conditions: primary human lung fibroblasts. In outline:
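Steps: dose human lung fibroblasts; culture 24 h; quantify Collagen IV by ELISA; fit increase versus DMSO control. Parallel SRB total-protein staining (0.1% SRB after 10% TCA fixation, 560 nm) tracks overt cytotoxicity.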

Read-out in assay [7]: Plasminogen activator inhibitor-1 (PAI1), SERPINE1 (gene 5054)
Kind of assay: BSK_MyoF_PAI1: BioMAP Diversity Plus: MyoF Assay for Plasminogen activator inhibitor-1 (PAI1) Biomarker Activity (AID 2284256).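 As to outcome: PAI-1 protein level measured by ELISA in fibroblast cultures; PAI-1 read 24 h after compound addition.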 The conditions noted are these: primary human lung fibroblasts. In outline: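 MyoF lung fibroblasts, human primary; compound 24 h; PAI-1 ELISA; positive-direction fit vs DMSO baseline; parallel SRB total-protein staining for cytotoxicity.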

Assay [8] is described as follows: UKN2_HCS_IMR90_cell_viability: Viability Assessment in the University of Konstanz (UKN) Leist Lab Neural Crest Cell Migration Assay in human induced IMR90 Pluripotent Stem Cells (UKN2) (AID 2284233).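 Also: viability of neural crest cells differentiated from IMR90 iPSC measured by calcein-AM fluorescence imaging; cells exposed to compound for 24 h after a 24 h migration phase.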 In outline: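 Human IMR90-derived neural crest cells were allowed to migrate for 24 h into a cell-free zone, then exposed to test chemicals for 24 h. Calcein-AM and Hoechst staining with high-content imaging gave viability, analysed against DMSO baseline.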

Assay [9] in a line: CCTE_Mundy_HCI_Cortical_NOG_NeuronCount: CCTE's Neurite Outgrowth Assay in rat cortical cells for Neuron Count, Mundy Lab (AID 2284236; active = hit-call score of the fitted dose curve at least 0.9, where 1 is the maximum;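 also: neurons counted by imaging betaIII-tubulin and Hoechst stained cortical cells; cells exposed to compound for about 48 hours before fixation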). In outline: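 Read-out: neuron number by high-content imaging of betaIII-tubulin (Alexa Fluor-488) and Hoechst-labelled rat primary cortical cells.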
A short description of assay [10]: CCTE_Mundy_HCI_Cortical_NOG_BPCount: CCTE's Neurite Outgrowth Assay in rat cortical cells for Branch Point Count, Mundy Lab (AID 2284237).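 As to AC50: branch points counted about two days after chemical exposure.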 The method in brief: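 Measured 50.33 h after dosing, this morphology endpoint uses rat primary cortical cultures labelled for betaIII-tubulin. Branch points are quantified by high-content imaging, with DMSO as negative control and baseline.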

Assay [11] is described as follows: CCTE_Mundy_HCI_hNP1_Casp3_7: CCTE's Caspase-Glo 3/7 Assay in human neuroprogenitor cells for Apoptosis, Mundy Lab (AID 2284240). In outline: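 Apoptosis is scored by activated caspase-3/7 luminescence in WA09-derived neural progenitor cells, measured 26.5 h after chemical dosing. Values represent gain of signal relative to DMSO vehicle.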
The nature of assay [12]: CCTE_Mundy_HCI_hNP1_CellTiter: CCTE's Cell Titer-Glo 2 Assay in human neuroprogenitor cells for Viability, Mundy Lab (AID 2284241; active = hit-call score of the fitted dose curve at least 0.9, where 1 is the maximum;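 as to AC50: a hit is a drop in ATP luminescence versus DMSO meaning reduced viability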). The method in brief:
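Human neural progenitor cells (hNP1, WA09-derived) were plated on poly-L-ornithine/laminin and grown 40 to 44 hours at 37 °C, 5% CO2 before chemical addition. Twenty-four hours later, ATP was measured by CellTiter-Glo luminescence; loss of signal versus DMSO indicates reduced viability.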
On the technique in general: In ATP-based viability assays light output follows the ATP content of the culture.

Assay [13] can be described thus: TAMU_PeakParms_SingleDonor1434_QT: Texas A&M University (TAMU) 1.5-hr Human Induced Pluripotent Stem Cell (iPSC)-derived Cardiomyocytes Calcium (Ca+2) Flux Assay for Cardiotoxicity: QT (decay-rise ratio) (AID 2284235; active = hit-call score of the fitted dose curve at least 0.9, where 1 is the maximum). In outline:
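iPSC-derived cardiomyocytes (single donor 1434) dosed at 0.2, 1, 10, 100 uM final in 0.5% DMSO, 90 min at 37C. Ca2+ flux fluorescence decay/rise ratio; EC05 (5% increase versus DMSO) as POD, excluding beat-arrest and severe-notch data.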

The nature of assay [14]: TAMU_HCS_1.5hr_SingleDonor1434_Cytotoxicity: Cytotoxicity Assessment using High-content Screening (HCS) Fluorescent Imaging for the Texas A&M University (TAMU) 1.5-hr Human Induced Pluripotent Stem Cell (iPSC)-derived Cardiotoxicity Assay (AID 2284234; active = hit-call score of the fitted dose curve at least 0.9, where 1 is the maximum). In outline:
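Human iPSC-derived cardiomyocytes dosed at 0.2, 1, 10, 100 uM final (0.5% DMSO) for 90 min at 37 C. Hoechst 33342-stained nuclei counted by 10x high-content imaging; POD is EC10, a 10% drop in total cell count versus DMSO.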

Assay [15] is described as follows: CCTE_Mundy_HCI_Cortical_Synap_Neur_Matur_NeuronCount: CCTE's Synaptogenesis and Neurite Maturation Assay in rat cortical cells for Neuron Count, Mundy Lab (AID 2284242; active = hit-call score of the fitted dose curve at least 0.9, where 1 is the maximum;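 also: hits reduce neuron count versus DMSO baseline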). In outline: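 Neuron number was scored by automated high-content imaging of Hoechst- and MAP2-labelled rat primary cortical cells. Glial growth was arrested with AraC at DIV 5, compounds were applied from DIV 7, and cultures ended at DIV 12.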

Records with an inconclusive call do not appear. The source made the active and inactive calls. The calls were made as follows, unless noted: active = hit-call score of the fitted dose curve at least 0.9, where 1 is the maximum; inactive = score below 0.9.

In the case of `CC(C)(N=C=O)c1cccc(C(C)(C)N=C=O)c1`, the result in [1], in assay [2], in assay [3], in assay [4], in assay [5] and in assay [6] was inactive. Moreover, the outcome in assay [7] was inactive.
Regarding `COc1cc(Cl)c(OC)cc1N`, the outcome in [1], in assay [2], in assay [3], in assay [4], in [5] and in assay [6] was inactive. Also, the outcome in [7] was inactive.
Take `CCCCOC(=O)CCCCCCCC(=O)OCCCC`: the result in assay [1], in [2], in [3], in [4], in assay [5] and in assay [6] was inactive. Further, the result in assay [7] was inactive.
One may read the AC50 as the midpoint of the concentration-response curve, whichever way the signal moves. `CC(=O)C1(C)CC2=C(CCCC2(C)C)CC1C` (stereo unspecified): the AC50 is 24.7 µM (active) in [1]; 26 µM (active) in [2]; 30.5 µM (active) in assay [3]; 13.1 µM (active) in assay [4]; 11.9 µM (active) in assay [6]; 11.2 µM (active) in assay [7]. For the same compound, in [5], the outcome was inactive.
Consider `COCCOCCOCCO`, for which the outcome in assay [8], in assay [9], in [10], in [11] and in assay [12] was inactive.
In the case of `O=C1OC[C@H](Cc2cccc(O)c2)[C@H]1Cc1cccc(O)c1`, the outcome in assay [1], in [2], in assay [3], in [4], in assay [5] and in [6] was inactive. The outcome in assay [7] was inactive.
For the compound `c1ccc(Oc2ccccc2)cc1`, the result in [1], in assay [2], in [3], in [4], in assay [5] and in assay [6] was inactive. For the same compound, in assay [7], the outcome was inactive.
Turning to `CC(C)(C)CC(C)(C)c1ccc(OCCOCC[N+](C)(C)Cc2ccccc2)cc1`, the AC50 was 5 µM (active) in assay [1]; 7.02 µM (active) in assay [2]; 8.64 µM (active) in assay [3]; 8.1 µM (active) in assay [4]; 6.28 µM (active) in assay [5]; 8.51 µM (active) in assay [6]. Moreover, the AC50 in assay [7] is 5 µM (active).
As for `C[C@@H]1CCN(C(=O)[C@H](CCCN=C(N)N)NS(=O)(=O)c2cccc3c2NC[C@H](C)C3)[C@@H](C(=O)O)C1`, the result in assay [1], in assay [2], in assay [3], in assay [4], in [5] and in [6] was inactive. In addition, the result in assay [7] was inactive.
For `c1ccc2cc(Nc3ccc(Nc4ccc5ccccc5c4)cc3)ccc2c1`, the outcome in assay [1], in assay [3], in [4], in assay [5], in assay [6] and in assay [7] was inactive. Besides, in [2], the AC50 was 4.82 µM (active).
In the case of `CN(C)CCOC(C)(c1ccccc1)c1ccccn1` (stereo unspecified), the outcome in assay [9], in assay [10] and in assay [11] was inactive.
Turning to `CC(C)NCC(O)COc1ccc(CC(N)=O)cc1` (stereo unspecified), the outcome in assay [13] was inactive.
In the case of `Cc1cc(CCC(=O)OCCOCCOCCOC(=O)CCc2cc(C)c(O)c(C(C)(C)C)c2)cc(C(C)(C)C)c1O`, the outcome in [1], in assay [2], in [3], in assay [4], in assay [5] and in assay [6] was inactive. Further, the result in assay [7] was inactive.
In the case of `CN(C)C(=O)Nc1ccc(Oc2ccc(Cl)cc2)cc1`, the result in assay [1], in assay [2], in assay [3], in [4] and in assay [6] was inactive. Besides, the AC50 in assay [5] is 20 µM (active); in assay [7] it was 0.016 µM (active).
For the compound `C=C(C)C(=O)OCCOCCOCCOC(=O)C(=C)C`, the outcome in [1], in assay [2], in [3], in assay [4], in [5] and in assay [6] was inactive. Further, the result in assay [7] was inactive.
With `CN(C)C(=S)SC(=S)N(C)C`, the outcome in assay [1] and in assay [6] was inactive. Also, the AC50 was 19.9 µM (active) in assay [2]; 0.559 µM (active) in [3]; 36.6 µM (active) in assay [4]; 0.432 µM (active) in assay [5]; 3.95 µM (active) in assay [7].
Consider `CC1(C)C2=CCCC(C)(C)[C@]23CC[C@H]1C3`, for which the AC50 is 30.4 µM (active) in assay [1], 39 µM (active) in assay [2], 30.9 µM (active) in [4] and 35.3 µM (active) in [7]. For the same compound, the result in assay [3], in assay [5] and in assay [6] was inactive.
In the case of `Clc1cc(Cl)c(-c2c(Cl)c(Cl)cc(Cl)c2Cl)cc1Cl`, the half-maximal activity concentration (AC50) is 2.99 µM (active) in assay [1]; 12.4 µM (active) in assay [2]; 4.98 µM (active) in assay [4]; 4.55 µM (active) in [5]; 4.46 µM (active) in assay [7]. Moreover, the result in assay [3] and in [6] was inactive.
In the case of `Oc1c(Cl)cc(Cl)c(Cl)c1Cc1c(O)c(Cl)cc(Cl)c1Cl`, the AC50 in [8] was 3.18 µM (active); in assay [14], 14.9 µM (active); in assay [9] it was 50 µM (active); in assay [10] it was 10.4 µM (active); in [1], 0.215 µM (active); in [2], 6.62 µM (active). Moreover, the AC50 in [11] was 27 µM (active); in assay [12], 21.2 µM (active); in assay [15] it was 5 µM (active); in [3] it was 9.92 µM (active); in assay [4], 0.469 µM (active); in assay [5], 19.6 µM (active). In addition, the AC50 in [7] is 0.83 µM (active). For the same compound, the result in assay [13] and in assay [6] was inactive.
In the case of `COc1ccc(CCN2CCC(Nc3nc4ccccc4n3Cc3ccc(F)cc3)CC2)cc1`, the AC50 is 8.62 µM (active) in assay [1]; 6.52 µM (active) in assay [2]; 6.67 µM (active) in assay [3]; 8.05 µM (active) in assay [4]; 6.51 µM (active) in assay [5]. The outcome in assay [6] and in [7] was inactive.
In the case of `CC(C=O)Cc1ccc(C(C)(C)C)cc1` (stereo unspecified), the result in assay [1], in [2], in [3], in assay [5], in [6] and in assay [7] was inactive. For the same compound, the AC50 in assay [4] was 31.6 µM (active).
On to `COCCc1ccc(OCC(O)CNC(C)C)cc1` (stereo unspecified), for which the compound was called inactive in assay [9], in assay [10] and in assay [11]. Also, in assay [12], the AC50 was 2.98 µM (active).
Take `CCCCCC(C=O)=Cc1ccccc1`: the result in assay [1], in assay [2], in assay [3], in assay [5], in [6] and in assay [7] was inactive. In addition, the AC50 in assay [4] is 29.5 µM (active).
With `COc1ccc(OC)c(N=Nc2c(O)ccc3ccccc23)c1`, the result in assay [1], in [5], in assay [6] and in assay [7] was inactive. Moreover, the AC50 in [2] was 10.4 µM (active); in assay [3] it was 5.41 µM (active); in [4], 10.5 µM (active).
